Several values for one entry are separate records, joined by “and”; a condition that tells them apart may be missing. Equal values may be shown once. The campaign covered roughly 5,500 compounds. About 2,000 (36%) were called active. About 18% were inconclusive and are not listed. Cut-off read from the data, not from the text of the source: active = normalized growth mostly below about 0.91 (no sharp cut-off); inconclusive = no clear call, values can overlap the other calls; inactive = mostly above about 0.92. The list shows a part of the results.
Test: chemical genetic growth profiling, strain panel (AID 1159580);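 note: tested at 20 µM; growth read once vehicle control cultures reached saturation at 30 °C; 1 = growth at the plate median or of vehicle wells; lower values mean less growth of the strain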
Details: S. cerevisiae deletion strains, growth OD

Measured: normalized growth

Cc1ccc(O)cc1
inactive: locus YAL013W, strain DEP1, active compounds read low 1.02 | locus YAL021C, strain ccr4, active compounds read low 1.04 | locus YAL026C, strain drs2, active compounds read low 1.03 | locus YAL030W, strain snc1, active compounds read low 1.02 | locus YBL061C, strain skt5, active compounds read low 1.02 | locus YBR009C, strain hhf1, active compounds read low 1.03 | locus YBR021W, strain FUR4, active compounds read low 1.07 | locus YBR023C, strain chs3, active compounds read low 1.02 | locus YBR171W, strain sec66, active compounds read low 1.02 | locus YBR229C, strain ROT2, active compounds read low 1.02 | locus YBR231C, strain swc5, active compounds read low 0.992 | locus YBR279W, strain paf1, active compounds read low 1.02 | locus YCL011C, strain gbp2, active compounds read low 1.02 | locus YCL016C, strain dcc1, active compounds read low 1.01 | locus YCL029C, strain bik1, active compounds read low 0.985 | locus YCL061C, strain MRC1, active compounds read low 1.02 | locus YCL069W, strain vba3, active compounds read low 1.02 | locus YCR088W, strain abp1, active compounds read low 1.01 | locus YDL005C, strain med2, active compounds read low 1.03 | locus YDL035C, strain GPR1, active compounds read low 1.01 | locus YDL040C, strain nat1, active compounds read low 1.01 | locus YDL074C, strain BRE1, active compounds read low 1.03 | locus YDL101C, strain DUN1, active compounds read low 1.03 | locus YDL134C, strain PPH21, active compounds read low 1.05 | locus YDL185W, strain tfp1, active compounds read low 0.99 | locus YDL192W, strain arf1, active compounds read low 1.04 | locus YDR001C, strain nth1, active compounds read low 1.02 | locus YDR069C, strain doa4, active compounds read low 1.04 | locus YDR101C, strain arx1, active compounds read low 0.98 | locus YDR137W, strain rgp1, active compounds read low 1.04 | locus YDR159W, strain sac3, active compounds read low 1 | locus YDR162C, strain NBP2, active compounds read low 1.03 | locus YDR195W, strain ref2 1.01 | locus YDR297W, strain sur2, active compounds read low 1.03 | locus YDR318W, strain mcm21, active compounds read low 1.01 | locus YDR334W, strain swr1, active compounds read low 1.02 | locus YDR335W, strain msn5, active compounds read low 1.02 | locus YDR388W, active compounds read low 1.02 | locus YDR392W, strain spt3, active compounds read low 0.916 | locus YDR502C, strain sam2, active compounds read low 0.979 | locus YEL003W, strain gim4, active compounds read low 1.01 | locus YEL037C, strain rad23, active compounds read low 1.01 | locus YEL061C, strain CIN8 (second series), active compounds read low 1.01 | locus YEL061C, strain CIN8, active compounds read low 1.02 | locus YER015W, strain faa2, active compounds read low 1.01 | locus YER016W, strain bim1, active compounds read low 1.01 | locus YER110C, active compounds read low 0.991 | locus YER111C, strain swi4, active compounds read low 1.01 | locus YER155C, strain BEM2 (second series), active compounds read low 1.03 | locus YER155C, strain BEM2, active compounds read low 1.02 | locus YER167W, strain BCK2, active compounds read low 1.03 | locus YFR010W, strain ubp6, active compounds read low 1.02 | locus YGL078C, strain dbp3, active compounds read low 0.989 | locus YGL086W, strain mad1, active compounds read low 1.01 | locus YGL167C, strain pmr1, active compounds read low 1.01 | locus YGL173C, strain kem1, active compounds read low 1.04 | locus YGL227W, strain vid30, active compounds read low 1.02 | locus YGL240W, strain doc1, active compounds read low 1.02 | locus YGL248W, strain PDE1, active compounds read low 1.07 | locus YGL253W, strain hxk2, active compounds read low 1.03 | locus YGR135W, strain pre9, active compounds read low 1.01 | locus YGR229C, strain SMI1, active compounds read low 1.04 | locus YGR252W, strain gcn5, active compounds read low 0.966 | locus YHR013C, strain ard1, active compounds read low 1.02 | locus YHR027C, strain rpn1, active compounds read low 1.02 | locus YHR030C, strain SLT2, active compounds read low 1.03 and 1 | locus YHR079C, strain IRE1 (second series), active compounds read low 1.01 | locus YHR079C, strain IRE1, active compounds read low 1 | locus YHR094C, strain hxt1, active compounds read low 0.99 | locus YHR129C, strain ARP1, active compounds read low 1.03 | locus YHR142W, strain chs7, active compounds read low 1.03 | locus YHR200W, strain rpn10, active compounds read low 1.01 | locus YIL066C, strain RNR3, active compounds read low 1.06 | locus YIL073C, strain SPO22, active compounds read low 1.03 | locus YIL125W, strain kgd1, active compounds read low 0.994 | locus YIR030C, strain dcg1, active compounds read low 1.01 | locus YJL092W, strain hpr5, active compounds read low 1.02 | locus YJL095W, strain BCK1 (second series), active compounds read low 1.01 | locus YJL095W, strain BCK1, active compounds read low 1.07 and 1.02 | locus YJL115W, strain asf1, active compounds read low 1.01 | locus YJL129C, strain trk1, active compounds read low 1.01 | locus YJL134W, strain LCB3, active compounds read low 1.02 | locus YJL154C, strain vps35, active compounds read low 1.03 | locus YJL164C, strain tpk1, active compounds read low 1.02 | locus YJL166W, strain qcr8, active compounds read low 1.02 | locus YJL168C, strain set2, active compounds read low 0.994 | locus YJL187C, strain SWE1 (second series), active compounds read low 1.04 | locus YJR043C, strain POL32, active compounds read low 1.01 | locus YJR066W, strain TOR1, active compounds read low 0.987 | locus YKL009W, strain mrt4, active compounds read low 1.01 | locus YKL068W, active compounds read low 1 | locus YKL085W, strain MDH1 (second series), active compounds read low 1 | locus YKL085W, strain MDH1, active compounds read low 1 | locus YKL160W, strain elf1, active compounds read low 1.01 | locus YKR001C, strain vps1, active compounds read low 0.998 | locus YKR026C, strain gcn3, active compounds read low 1.02 | locus YKR091W, strain srl3, active compounds read low 1.02 | locus YLL001W, strain dnm1, active compounds read low 0.984 | locus YLL026W, active compounds read low 1.01 | locus YLL041C, strain sdh2, active compounds read low 1.02 | locus YLR027C, strain aat2, active compounds read low 1.03 | locus YLR039C, strain RIC1, active compounds read low 1.05 | locus YLR058C, strain SHM2, active compounds read low 1.04 | locus YLR102C, strain apc9, active compounds read low 0.993 | locus YLR113W, strain HOG1, active compounds read low 1.01 | locus YLR221C, strain rsa3, active compounds read low 1.03 | locus YLR258W, strain gsy2, active compounds read low 1.01 | locus YLR262C, strain YPT6 (second series), active compounds read low 1.04 | locus YLR262C, strain YPT6, active compounds read low 1.07 | locus YLR268W, strain sec22, active compounds read low 0.998 | locus YLR320W, strain mms22, active compounds read low 1.02 | locus YLR330W, strain CHS5, active compounds read low 1.03 | locus YLR342W, strain FKS1 (second series), active compounds read low 1.08 | locus YLR342W, strain FKS1, active compounds read low 1.02 | locus YLR357W, strain rsc2, active compounds read low 1.01 | locus YLR370C, strain arc18, active compounds read low 1.01 | locus YLR371W, strain rom2, active compounds read low 1.02 | locus YLR384C, strain iki3, active compounds read low 1.02 | locus YLR418C, strain cdc73, active compounds read low 1.04 | locus YML016C, strain PPZ1, active compounds read low 1.04 | locus YML032C, strain rad52, active compounds read low 1 | locus YML120C, strain ndi1, active compounds read low 1.01 | locus YML124C, strain tub3, active compounds read low 0.999 | locus YMR058W, strain fet3, active compounds read low 1.03 | locus YMR078C, strain ctf18, active compounds read low 1 | locus YMR125W, strain sto1, active compounds read low 1.03 | locus YMR129W, active compounds read low 1.01 | locus YMR205C, strain PFK2, active compounds read low 1.03 | locus YMR223W, strain ubp8, active compounds read low 1.02 | locus YMR231W, strain pep5, active compounds read low 1.02 | locus YMR263W, strain SAP30, active compounds read low 1.02 | locus YMR307W, strain GAS1, active compounds read low 1.13 | locus YNL067W, strain RPL9B, active compounds read low 1.02 | locus YNL071W, strain lat1, active compounds read low 1.02 | locus YNL128W, strain TEP1, active compounds read low 1.02 | locus YNL183C, strain NPR1, active compounds read low 0.951 | locus YNL209W, strain ssb2, active compounds read low 1.01 | locus YNL233W, strain BNI4, active compounds read low 1.05 | locus YNL248C, strain rpa49, active compounds read low 1.03 | locus YNL250W, strain rad50, active compounds read low 0.996 | locus YNL271C, strain bni1, active compounds read low 0.994 | locus YNL298W, strain CLA4, active compounds read low 1 | locus YNL307C, strain MCK1, active compounds read low 1.01 | locus YNL322C, strain KRE1 (second series), active compounds read low 1.02 | locus YNR049C, strain mso1, active compounds read low 1.02 | locus YNR052C, strain pop2, active compounds read low 0.997 | locus YOL006C, strain TOP1, active compounds read low 1.01 | locus YOL012C, strain htz1 1.54 | locus YOL147C, strain pex11, active compounds read low 1.01 | locus YOR001W, strain rrp6, active compounds read low 0.984 | locus YOR061W, strain CKA2, active compounds read low 1.02 | locus YOR069W, strain VPS5, active compounds read low 1.02 | locus YOR070C, strain gyp1, active compounds read low 1.01 | locus YOR080W, strain dia2, active compounds read low 1.01 | locus YOR083W, strain WHI5, active compounds read low 1.01 | locus YOR106W, strain vam3, active compounds read low 1.01 | locus YOR136W, strain idh2, active compounds read low 0.99 | locus YOR144C, strain elg1, active compounds read low 0.999 | locus YOR184W, strain ser1, active compounds read low 1.02 | locus YOR231W, strain MKK1, active compounds read low 0.993 | locus YOR265W, strain rbl2, active compounds read low 1.03 | locus YOR270C, strain vph1, active compounds read low 1.08 | locus YOR290C, strain snf2, active compounds read low 1.02 | locus YOR316C, strain cot1, active compounds read low 0.999 | locus YPL051W, strain arl3, active compounds read low 1.01 | locus YPL055C, strain LGE1, active compounds read low 1.05 | locus YPL078C, strain atp4, active compounds read low 1.02 | locus YPL106C, strain sse1, active compounds read low 1.01 | locus YPL240C, strain hsp82, active compounds read low 1.01 | locus YPL241C, strain CIN2, active compounds read low 1.01 | locus YPL256C, strain CLN2, active compounds read low 1.03 | locus YPR119W, strain clb2, active compounds read low 0.995 | locus YPR141C, strain kar3, active compounds read low 1 | locus YPR163C, strain tif3, active compounds read low 1 | locus YPR167C, strain met16, active compounds read low 1.02 | strain wtn01, active compounds read low 1.03

— PubChem BioAssay AID1159580 (chemical genetic matrix, 2015)
